In the library only some 1.2% were active in any assay of this set; here they are far more common.
RGS7-Gao reg – regulators of human RGS7-Galphao interaction; P09471; Multiplexed bead flow cytometry, RGS7-Galphao binding; actives lie on both sides; binding response (% of control), % at 10 µM; actives 0.35% (n = 220,000); AID 1439; in the data active = binding response below about 49% or above about 150%; inconclusive = no clear call, values can overlap the other calls; inactive = in between;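 also: fluorescent Galphao held in activated GDP-AlF4 state binding bead-coupled RGS7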
Target sequence (P09471 whole entry, looked up): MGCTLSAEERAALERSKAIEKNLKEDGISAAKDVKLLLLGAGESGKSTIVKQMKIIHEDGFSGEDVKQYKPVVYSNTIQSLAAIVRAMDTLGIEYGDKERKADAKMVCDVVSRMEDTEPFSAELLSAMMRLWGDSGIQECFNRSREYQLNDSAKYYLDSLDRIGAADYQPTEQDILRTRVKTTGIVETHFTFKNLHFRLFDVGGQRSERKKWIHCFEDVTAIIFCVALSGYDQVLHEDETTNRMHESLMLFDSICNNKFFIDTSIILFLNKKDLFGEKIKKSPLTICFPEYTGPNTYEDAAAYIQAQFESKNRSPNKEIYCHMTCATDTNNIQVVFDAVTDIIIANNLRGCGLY
RGS16-Gao – RGS16-Galphao interaction regulator (human) | bead-based flow cytometry RGS16-Galphao binding, fluorescence; actives lie on both sides | actives 0.38% (n = 220,000) | binding response (% of control), % at 10 µM | O15492+P09471 | AID 1441;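 also: Galphao activated by GDP with aluminum fluoride before binding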
Target sequence (O15492 whole entry, looked up): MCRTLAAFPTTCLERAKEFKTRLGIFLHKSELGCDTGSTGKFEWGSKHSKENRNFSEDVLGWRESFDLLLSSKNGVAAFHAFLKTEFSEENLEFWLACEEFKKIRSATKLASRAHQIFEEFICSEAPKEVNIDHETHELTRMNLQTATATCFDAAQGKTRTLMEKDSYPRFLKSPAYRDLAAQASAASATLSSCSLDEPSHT
Target sequence (P09471 whole entry, looked up): as the sequence (P09471 whole entry, looked up) above
GSH bead fluor – compound fluoresces at 488/530 nm on GSH beads | GSH beads flow cytometry, compound fluorescence 488/530 nm; active compounds read high | fluorescence (KMESF) at 10 µM | actives 0.25% (n = 190,000); in the data active = fluorescence above about 89;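 also: glutathione beads carrying GST-tagged Bcl family fusion proteins plus one bare bead set; values are compound well signal with DMSO vehicle wells as background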
Avidin fluor – compound fluoresces at 488/530 nm on avidin beads. AID 1775. compound fluorescence 488/530 nm, flow cytometry; active compounds read high. fluorescence (KMESF) at 10 µM. actives 0.38% (n = 220,000); in the data active = fluorescence above about 47
RGS4-Gao reg – modulates binding of RGS4 to human Galphao; Multiplexed bead flow cytometry; actives lie on both sides; actives 0.33% (n = 220,000); binding response (% of control), % at 10 µM; P09471; in the data active = binding response below about 49% or above about 150%; inactive = in between;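 also: fluorescent Galphao activated with aluminum fluoride binding bead-coupled RGS4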
RGS8-Gao reg – regulators of human RGS8-Galphao interaction | multiplexed bead flow cytometry, RGS8-Galphao binding; actives lie on both sides | P09471 | AID 1423 | response (percent of control binding), % at 10 µM | actives 0.34% (n = 220,000); in the data active = response below about 60% or above about 140%; inactive = in between;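 also: Galphao activated as the GDP aluminium fluoride complex binding bead-coupled RGS8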
RGS4-Gao HTS – regulators of human RGS4-Galphao interaction. actives 99% (n = 1,600). RGS4–Galpha-o binding response, % at 10 µM. shares compounds with RGS16-Gao. multiplexed bead flow cytometry, RGS–Galpha-o binding;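 also: fluorescently labeled Galpha-o bound to GDP with aluminium fluoride binding biotinylated RGS beads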
Avidin counter – counter-screen: compounds disrupting biotin binding to avidin beads | shares compounds with RGS16-Gao | streptavidin beads, fluorescein-biotin binding, flow cytometry | inhibition, % at 10 µM | 1,700 tested, under 10 active;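 active = inhibition above 50%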;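 also: median green fluorescence of gated singlet beads compared with DMSO control wells; 0% = DMSO wells and 100% = complete loss of bead fluorescence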
RGS8-Gao confirm – confirmation of regulators of human RGS8-Galphao interaction | shares compounds with RGS16-Gao | bead-based flow cytometry RGS8-Galphao binding, fluorescence; actives lie on both sides | binding response (% of control), % at 10 µM | actives 3% (n = 1,700); in the data active = binding response below about 72% or above about 130%; inactive = in between;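 also: Galphao activated as GDP AlF4 complex before binding bead RGS8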
RGS7-Gao single – confirmation of regulators of human RGS7-Galphao interaction; shares compounds with RGS16-Gao; bead-based flow cytometry RGS7-Galphao binding; actives lie on both sides; response (percent of control binding), % at 10 µM; actives 7.8% (n = 1,700); AID 1837; in the data active = response below about 75% or above about 130%; inactive = in between;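 also: fluorescent Galphao activated with GDP and aluminum fluoride binding bead-coupled RGS7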
RGS16-Gao single – confirmation of regulators of human RGS16-Galphao interaction; AID 1838; shares compounds with RGS16-Gao; response (% of control binding), % at 10 µM; bead-based flow cytometry, RGS16-Galphao binding; actives lie on both sides; actives 4% (n = 1,700); in the data active = response below about 74% or above about 130%; inactive = in between;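 also: Galphao activated as the GDP aluminium fluoride complex binding bead-coupled RGS16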
RGS4-Gao confirm – RGS4-Galphao interaction regulation, single point confirmation. RGS4-Galphao binding, multiplexed bead flow cytometry; actives lie on both sides. shares compounds with RGS16-Gao. binding response (% of control), % at 10 µM. actives 4% (n = 1,700); in the data active = binding response below about 74% or above about 130%; inactive = in between
RGS19-Gao single – confirmation of regulators of human RGS19-Galphao interaction | bead-based flow cytometry RGS19-Galphao binding; actives lie on both sides | response (percent of control binding), % at 10 µM | actives 5% (n = 1,700) | shares compounds with RGS16-Gao; in the data active = response below about 50% or above about 160%; inactive = in between;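 also: 100% = no compound control and 0% = blank background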
* marks the source's active call; other numbers are inactive results; ? = inconclusive; nt = no result shown; [ ] = another dose, or the depositor's remark. Unless noted, no rule for the calls is given here.

SMILES	RGS7-Gao reg	RGS16-Gao	GSH bead fluor	Avidin fluor	RGS4-Gao reg	RGS8-Gao reg	Avidin counter	RGS8-Gao confirm	RGS7-Gao single	RGS16-Gao single	RGS4-Gao confirm	RGS19-Gao single	others
O=[N+]([O-])c1ccccc1OCCOc1ccccc1[N+](=O)[O-]	?	102	nt	7	99	100	nt	nt	nt	nt	nt	nt
CCCc1nc(SCC(=O)c2ccc(OC)cc2)c2ccccc2n1	nt	nt	20	nt	nt	nt	2	102	105	104	103	106
CC(C)(C)OC(=O)N1CCC(c2cc(=O)n3[nH]cc(C(=O)Nc4ccc(F)c(Cl)c4)c3n2)CC1	?	99	nt	7	101	99	nt	nt	nt	nt	nt	nt
CCOC(=O)N1CCN(C(=S)NC(=O)c2cncc(Br)c2)CC1	99	24	8	2	100	74	nt	nt	nt	nt	nt	nt
O=C(O)c1cc(NCc2ccc(F)cc2)ccc1N1CCOCC1	100	107	36	6	99	101	nt	nt	nt	nt	nt	nt
O=C(c1cnccn1)N(Cc1cccs1)C1(C(=O)NC2CCCC2)CCCCC1	96	52	86	4	91	81	nt	nt	nt	nt	nt	nt
C=C(C)c1cccc(C(C)(C)NC(=O)N2CCCCC2CC)c1 (stereo unspecified)	124	404	8	7	142	172*[activator]	nt	nt	nt	nt	nt	nt	RGS4-Gao HTS=142*
COc1ccccc1C(=O)N1CCNC(=O)C1CC(=O)Nc1cccc(C)c1 (stereo unspecified)	240*[activator]	115	10	143*	103	101	-3	100	100	100	101	101	RGS4-Gao HTS=103*
N#CCCCCN1CCCC1	?	100	nt	6	101	103	nt	nt	nt	nt	nt	nt
Cc1ccccc1-c1ccc(=O)n(CC(=O)Nc2ccc(N3CCOCC3)cc2)n1	nt	nt	47	nt	nt	nt	0	96	99	98	98	102
CC1=CC(C)(C)N=C(NC#N)N1	44*	77	46	-2	42*	60	0	99	93	97	97	102
O=C(CSc1n[nH]c(-c2ccccc2O)n1)N1CCOCC1	102	102	11	3	101	98	nt	nt	nt	nt	nt	nt
Cc1ccc(CSc2nnc(C(F)(F)F)n2Cc2ccc(F)cc2)cc1	103	107	17	36	102	102	nt	nt	nt	nt	nt	nt
Cc1cccc(C(=O)N2CCN(c3ccc(N4CCOCC4)nn3)CC2)c1	?	22*	nt	2	29*	37*	-1	111	118	112	115	107
CCCCn1c(=S)[nH]c2c(oc3ccc(Cl)cc32)c1=O	7.1*	-19*	21	-3	-5.2*	5.1*	-2	106	108	105	101	109
COc1ccc(/C=N/n2cnn(Cc3ccccc3Cl)c2=S)cc1	?	12*	10	0	23*	15*	-2	102	107	101	103	98
COc1ccccc1Nc1nnc(SCC(=O)NC(=O)Nc2ccc3c(c2)OCCO3)s1	98	105	5	14	103	101	nt	nt	nt	nt	nt	nt
Cn1nnnc1SCC1=C(C(=O)O)N2C(=O)[C@@H](NC(=O)[C@H](O)c3ccccc3)[C@H]2SC1	nt	nt	16	nt	nt	nt	nt	nt	nt	nt	nt	nt
COc1ccc(-c2nnc(SCC(=O)Nc3cc(F)ccc3C)o2)cc1	185*[activator]	110	22	116*	120	100	nt	nt	nt	nt	nt	nt	RGS4-Gao HTS=120*
CCN1/C(=C/C=C/C=C/c2sc3ccccc3[n+]2CC)Sc2ccccc21	122	97	4	nt	31*	89	-46	63*	101	58*	-8.0*	nt
CC1(C(=O)N/N=C/c2ccc([N+](=O)[O-])o2)CC1(Br)Br (stereo unspecified)	84	13*	14	7	88	78	2	101	98	98	101	90	RGS4-Gao HTS=88*
C=CCNC(=S)NCc1cccnc1	112	276*[activator]	5	14	112	128	1	102	102	104	104	91	RGS4-Gao HTS=112*
O=S(=O)(NCCOc1ccccc1)c1ccc2ccccc2c1	89	-1.5*	12	5	90	86	nt	nt	nt	nt	nt	nt	RGS4-Gao HTS=90*
COc1cccc(NC(=O)Nc2cc(C)ccc2OC)c1	26*	22*	15	2	36*	34*	2	98	95	97	100	103
C/C(Cc1ccccc1)=N\NC(=O)CNC(=O)c1ccccc1Br	86	17*	4	6	88	73	0	101	75*	93	80	83	RGS4-Gao HTS=88*
COc1ccc(C(=O)Nc2ccccc2C(=O)N(Cc2ccco2)C(C(N)=O)C(C)C)cc1 (stereo unspecified)	140	333	12	104*	225*[activator]	144*[activator]	1	96	79	92	83	104
C/C(=N\Nc1ccc2nncn2n1)c1ccc(Cl)s1	?	101	nt	6	100	99	nt	nt	nt	nt	nt	nt
COc1ccc(/C=C/C(=O)Oc2cccc(/C=N/NC(=O)Cc3ccc(Br)cc3)c2)cc1	?	98	nt	8	97	99	nt	nt	nt	nt	nt	nt
C=CCSc1nnc2c(n1)OC(c1ccccn1)N(C(C)=O)c1ccccc1-2 (stereo unspecified)	168*[activator]	114	33	215*	122	99	2	103	104	104	103	102	RGS4-Gao HTS=122*
